Measured values as given in PubChem BioAssay (NCATS).
Inconclusive results are not listed. Values without a mark were called inactive. Active and inactive are the calls of the source. Calls come from the whole dose curve; as a rule, active = well fitted cell-killing curve with a large enough effect; inconclusive = small, poorly fitted or top-dose-only effect, or effect the other way; inactive = no such curve, though single readings can be large or run the other way.

Experiments:
[1] = Quantitative High-Throughput drug screen in 47 multiple myeloma cell lines against the NCATS MIPE library collection: MM1S_ATCC cell viability assay (AID 1918980); note: nearly all actives have a fitted effect of over 45% in size
How it was run: (§1)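 Viability after 48 h drug exposure was measured as ATP-dependent luminescence. Cells, 500 per well, sat at 37 °C under 5% CO2; DMSO wells set 100%, media-only wells 0%.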

[2] = Quantitative High-Throughput drug screen in 47 multiple myeloma cell lines against the NCATS MIPE library collection: KMS28PE_JCRB cell viability assay (AID 1918983); note: nearly all actives have a fitted effect of over 35% in size
How it was run: as §1

[3] = Quantitative High-Throughput drug screen in 47 multiple myeloma cell lines against the NCATS MIPE library collection: L363_DSMZ cell viability assay (AID 1918984); note: nearly all actives have a fitted effect of over 40% in size
How it was run: as §1

[4] = Quantitative High-Throughput drug screen in 47 multiple myeloma cell lines against the NCATS MIPE library collection: KMS34_JCRB cell viability assay (AID 1918985); note: nearly all actives have a fitted effect of over 40% in size
How it was run: as §1

[5] = Quantitative High-Throughput drug screen in 47 multiple myeloma cell lines against the NCATS MIPE library collection: OCIMY7_PLB cell viability assay (AID 1918987); conditions: OCI-MY7 myeloma viability, CellTiter-Glo ATP, 48 h; viability (% of DMSO): at 45.8 µM (top of the series); note: nearly all actives have a fitted effect of over 65% in size
How it was run: as §1

[6] = Quantitative High-Throughput drug screen in 47 multiple myeloma cell lines against the NCATS MIPE library collection: OCIMY5_PLB cell viability assay (AID 1918988); note: nearly all actives have a fitted effect of over 65% in size
How it was run: as §1

[7] = Quantitative High-Throughput drug screen in 47 multiple myeloma cell lines against the NCATS MIPE library collection: OPM1_PLB cell viability assay (AID 1918989); note: nearly all actives have a fitted effect of over 40% in size
How it was run: as §1

[8] = Quantitative High-Throughput drug screen in 47 multiple myeloma cell lines against the NCATS MIPE library collection: U266_ATCC cell viability assay (AID 1919864); note: nearly all actives have a fitted effect of over 35% in size
How it was run: as §1

[9] = Quantitative High-Throughput drug screen in 47 multiple myeloma cell lines against the NCATS MIPE library collection: XG6_PLB cell viability assay (AID 1919865); note: nearly all actives have a fitted effect of over 40% in size
How it was run: as §1

[10] = Quantitative High-Throughput drug screen in 47 multiple myeloma cell lines against the NCATS MIPE library collection: XG1_PLB cell viability assay (AID 1919866); note: nearly all actives have a fitted effect of over 35% in size
How it was run: as §1

[11] = Quantitative High-Throughput drug screen in 47 multiple myeloma cell lines against the NCATS MIPE library collection: VP6_DJ cell viability assay (AID 1919867); note: nearly all actives have a fitted effect of over 40% in size
How it was run: as §1

[12] = Quantitative High-Throughput drug screen in 47 multiple myeloma cell lines against the NCATS MIPE library collection: UTMC2_PLB cell viability assay (AID 1919868); conditions: CellTiter-Glo ATP luminescence, 48 h; viability (% of DMSO control): at 45.8 µM (top of the series); note: nearly all actives have a fitted effect of over 55% in size
How it was run: as §1

[13] = Quantitative High-Throughput drug screen in 47 multiple myeloma cell lines against the NCATS MIPE library collection: PE2_PLB cell viability assay (AID 1919869); note: nearly all actives have a fitted effect of over 35% in size
How it was run: as §1

[14] = Quantitative High-Throughput drug screen in 47 multiple myeloma cell lines against the NCATS MIPE library collection: PCM6_Riken cell viability assay (AID 1919870); note: nearly all actives have a fitted effect of over 30% in size
How it was run: as §1

[15] = Quantitative High-Throughput drug screen in 47 multiple myeloma cell lines against the NCATS MIPE library collection: OPM2_DSMZ cell viability assay (AID 1919872); note: nearly all actives have a fitted effect of over 30% in size
How it was run: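 Myeloma cell lines, 500 cells per well, exposed to MIPE 4.0 library compounds for 48 h at 37C, 5% CO2. Viability from ATP by CellTiter-Glo luminescence; normalised to DMSO (100%) and media-only (0%) wells.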

[16] = Quantitative High-Throughput drug screen in 47 multiple myeloma cell lines against the NCATS MIPE library collection: MM1R_ATCC cell viability assay (AID 1918981); note: nearly all actives have a fitted effect of over 35% in size
How it was run: as §1

[17] = Quantitative High-Throughput drug screen in 47 multiple myeloma cell lines against the NCATS MIPE library collection: LP1_DSMZ cell viability assay (AID 1918982); note: nearly all actives have a fitted effect of over 35% in size
How it was run: as §1

[18] = Quantitative High-Throughput drug screen in 47 multiple myeloma cell lines against the NCATS MIPE library collection: SKMM1_PLB cell viability assay (AID 1919863); conditions: SKMM1 myeloma viability, CellTiter-Glo ATP, 48 h; viability: hits give low values; note: nearly all actives have a fitted effect of over 35% in size
How it was run: as §1

[19] = Quantitative High-Throughput drug screen in 47 multiple myeloma cell lines against the NCATS MIPE library collection: RPMI8226_ATCC cell viability assay (AID 1919871); note: nearly all actives have a fitted effect of over 30% in size
How it was run: as §1
Potency is the fitted concentration of half-maximal effect.

In the case of `Nc1ccc(C(=O)Nc2cccc(-c3nc(N4CCOCC4)c4oc5ncccc5c4n3)c2)cn1`, the Potency [1] is reported as 23.5 µM (active), the Potency [2] is reported as 26.4 µM (active) and the Potency [3] is reported as 1.18 µM (active). For the same compound, the Potency [4] was 7.43 µM (active), the Potency [5] was 3.32 µM (active) and the Potency [6] was 5.9 µM (active). For the same compound, the Potency [7] was 1.48 µM (active), the Potency [8] was 20.9 µM (active) and the Potency [9] was 2.96 µM (active). The Potency [10] was 5.9 µM (active), the Potency [11] was 4.18 µM (active) and the Potency [12] was 3.32 µM (active). For the same compound, the Potency [13] was 2.09 µM (active), the Potency [14] was 5.9 µM (active) and the Potency [15] was 5.26 µM (active).

In the case of `O=C1c2c(O)cccc2[C@@H]([C@@H]2O[C@H](CO)[C@@H](O)[C@H](O)[C@H]2O)c2cc(CO)cc(O)c21`, the Potency [16] is reported as “inactive”, the Potency [17] is reported as “inactive” and the Potency [2] is reported as “inactive”. For the same compound, the Potency [4] was “inactive”, the Potency [5] was “inactive” and the Potency [6] was “inactive”. For the same compound, the viability [18] was 153%, the Potency [8] was “inactive” and the Potency [9] was “inactive”. The Potency [10] was “inactive”, the Potency [11] was “inactive” and the Potency [13] was “inactive”. For the same compound, the Potency [14] was “inactive”, the Potency [19] was “inactive” and the Potency [15] was “inactive”.

With `N#CC(=C(N)Sc1ccc(N)cc1)c1ccccc1C(F)(F)F` the Potency [16] was 14.8 µM (active), the Potency [17] was 16.6 µM (active) and the Potency [2] was 6.62 µM (active). For the same compound, the Potency [4] was “inactive”, the Potency [5] was 0.148 µM (active) and the Potency [6] was 16.6 µM (active). For the same compound, the Potency [18] was 7.43 µM (active), the Potency [10] was 2.96 µM (active) and the Potency [14] was “inactive”. The Potency [19] was 13.2 µM (active) and the Potency [15] was “inactive”.

In the case of `COc1cc(C(=O)NC2CCN(C)CC2)ccc1Nc1ncc2c(n1)N(C1CCCC1)CCC(=O)N2C(C)C`, the Potency [1] is reported as 1.05 µM (active), the Potency [3] is reported as 16.6 µM (active) and the Potency [5] is reported as 14.8 µM (active). The Potency [6] was 18.7 µM (active), the Potency [7] was 20.9 µM (active) and the Potency [8] was 18.7 µM (active). The Potency [9] was 4.69 µM (active), the Potency [10] was 20.9 µM (active) and the Potency [11] was 14.8 µM (active). The Potency [13] was 20.9 µM (active) and the Potency [14] was 18.7 µM (active).

In the case of `Cn1c(Nc2ccc(C(F)(F)F)cc2)nc2cc(Oc3ccnc(-c4ncc(C(F)(F)F)[nH]4)c3)ccc21`, the Potency [1] is reported as 9.35 µM (active), the Potency [2] is reported as 23.5 µM (active) and the Potency [3] is reported as 16.6 µM (active). The Potency [5] was 3.72 µM (active), the Potency [6] was 9.35 µM (active) and the Potency [7] was 16.6 µM (active). The Potency [18] was 20.9 µM (active), the Potency [8] was 6.62 µM (active) and the Potency [9] was 5.9 µM (active). The Potency [11] was 13.2 µM (active), the Potency [12] was 16.6 µM (active) and the Potency [13] was 16.6 µM (active). The Potency [14] was 1.87 µM (active) and the Potency [19] was 16.6 µM (active).

With `Cn1cc(C[C@@H](N)C(=O)O)c2ccccc21` the Potency [1] was “inactive”, the Potency [4] was 4.57 µM (active) and the Potency [6] was “inactive”. For the same compound, the Potency [7] was “inactive”, the Potency [18] was 7.24 µM (active) and the Potency [9] was “inactive”. For the same compound, the Potency [10] was “inactive”, the Potency [13] was “inactive” and the Potency [19] was “inactive”. The Potency [15] was “inactive”.

With `Cc1ccc(-n2[nH]c(C)c(N=Nc3cccc(-c4cccc(C(=O)O)c4)c3O)c2=O)cc1C` the Potency [1] was 18.7 µM (active), the Potency [17] was 16.6 µM (active) and the Potency [3] was “inactive”. For the same compound, the Potency [6] was 26.4 µM (active), the Potency [8] was 20.9 µM (active) and the Potency [10] was 23.5 µM (active). The Potency [13] was 26.4 µM (active).

With `COc1cc2ncnc(Nc3cccc(Br)c3)c2cc1OC` the Potency [1] was 0.0148 µM (active), the Potency [2] was 2.96 µM (active) and the Potency [5] was 0.0372 µM (active). The Potency [6] was 0.0118 µM (active), the Potency [7] was 7.43 µM (active) and the Potency [8] was “inactive”. The Potency [9] was 0.0118 µM (active), the Potency [10] was 0.0372 µM (active) and the Potency [13] was 5.9 µM (active).

For `CC(C)(O)[C@H]1CC[C@@](C)([C@H]2[C@@H](O)C[C@@]3(C)[C@@H]4C[C@H](O[C@@H]5O[C@H](CO)[C@@H](O)[C@H](O)[C@@H]5O)[C@H]5C(C)(C)[C@@H](O[C@@H]6OC[C@@H](O)[C@H](O)[C@@H]6O)CC[C@@]56C[C@@]46CC[C@]23C)O1`, the Potency [16] was “inactive”, the Potency [17] was “inactive” and the Potency [2] was “inactive”. The Potency [4] was “inactive”, the Potency [5] was “inactive” and the Potency [7] was 16.6 µM (active). The Potency [8] was “inactive”, the Potency [10] was “inactive” and the Potency [12] was “inactive”. For the same compound, the Potency [14] was “inactive”, the Potency [19] was “inactive” and the Potency [15] was “inactive”.

In the case of `CC(C)(C)[N+]([O-])=Cc1ccc(S(=O)(=O)O)cc1S(=O)(=O)O`, the Potency [16] is reported as “inactive”, the Potency [17] is reported as “inactive” and the Potency [2] is reported as “inactive”. For the same compound, the Potency [3] was “inactive”, the Potency [6] was “inactive” and the Potency [7] was “inactive”. The viability [18] was 115%, the Potency [9] was “inactive” and the Potency [10] was “inactive”. The Potency [11] was “inactive”, the Potency [13] was “inactive” and the Potency [19] was “inactive”. For the same compound, the Potency [15] was “inactive”.

For `COc1cc([C@@H]2c3cc4c(cc3[C@H](O)[C@H]3COC(=O)[C@@H]23)OCO4)cc(OC)c1OC`, the Potency [1] was 0.833 µM (active), the Potency [2] was 0.148 µM (active) and the Potency [3] was 0.0662 µM (active). The Potency [4] was 0.0833 µM (active), the Potency [5] was 0.0469 µM (active) and the Potency [6] was 0.0296 µM (active). For the same compound, the Potency [7] was 0.187 µM (active), the Potency [9] was 0.0833 µM (active) and the Potency [10] was 0.0469 µM (active). For the same compound, the Potency [11] was 0.296 µM (active), the Potency [12] was 0.209 µM (active) and the Potency [13] was 0.148 µM (active). The Potency [14] was 0.332 µM (active), the Potency [19] was 0.469 µM (active) and the Potency [15] was 0.148 µM (active).

In the case of `C=CC(=O)Nc1cc(NC(=O)c2ccc(C)c(NC(=O)c3ccno3)c2)cc(C(F)(F)F)c1`, the Potency [1] is reported as 16.6 µM (active), the Potency [5] is reported as 16.6 µM (active) and the Potency [6] is reported as 18.7 µM (active). For the same compound, the Potency [7] was 23.5 µM (active), the Potency [18] was 18.7 µM (active) and the Potency [8] was 20.9 µM (active). For the same compound, the Potency [9] was 16.6 µM (active), the Potency [10] was 14.8 µM (active) and the Potency [11] was 16.6 µM (active). The Potency [12] was 20.9 µM (active), the Potency [13] was 16.6 µM (active) and the Potency [14] was 16.6 µM (active). For the same compound, the Potency [19] was 23.5 µM (active).

In the case of `C#Cc1cccc(Nc2ncnc3cc(OCCOC)c(OCCO)cc23)c1`, the Potency [1] is reported as 3.72 µM (active), the Potency [2] is reported as 18.7 µM (active) and the Potency [3] is reported as 0.372 µM (active). The Potency [5] was 1.87 µM (active), the Potency [6] was 3.32 µM (active) and the Potency [7] was 13.2 µM (active). For the same compound, the Potency [8] was 16.6 µM (active) and the Potency [13] was 1.05 µM (active).
